Several values for one entry are separate records, joined by “and”; a condition that tells them apart may be missing. Identical values can stand only once. Records with an inconclusive call do not appear. The source holds several records for some structures; these can differ, active in one and inactive in another. Activity calls are given as the source filed them. How the source made its calls: active means hit-call score of the fitted dose curve at least 0.9, where 1 is the maximum; inconclusive means response in the unintended direction; inactive means score below 0.9.
Assays:
[1] = target: rat Androgen Receptor (AR), Ar (gene 24208) (UniProt P15207); test: NVS_NR_rAR: NovaScreen (NVS) Nuclear Receptor Binding Assay for rat Androgen Receptor (AR) (AID 2283366)
rat Androgen Receptor (AR), Ar (gene 24208), sequence (P15207 whole entry, looked up): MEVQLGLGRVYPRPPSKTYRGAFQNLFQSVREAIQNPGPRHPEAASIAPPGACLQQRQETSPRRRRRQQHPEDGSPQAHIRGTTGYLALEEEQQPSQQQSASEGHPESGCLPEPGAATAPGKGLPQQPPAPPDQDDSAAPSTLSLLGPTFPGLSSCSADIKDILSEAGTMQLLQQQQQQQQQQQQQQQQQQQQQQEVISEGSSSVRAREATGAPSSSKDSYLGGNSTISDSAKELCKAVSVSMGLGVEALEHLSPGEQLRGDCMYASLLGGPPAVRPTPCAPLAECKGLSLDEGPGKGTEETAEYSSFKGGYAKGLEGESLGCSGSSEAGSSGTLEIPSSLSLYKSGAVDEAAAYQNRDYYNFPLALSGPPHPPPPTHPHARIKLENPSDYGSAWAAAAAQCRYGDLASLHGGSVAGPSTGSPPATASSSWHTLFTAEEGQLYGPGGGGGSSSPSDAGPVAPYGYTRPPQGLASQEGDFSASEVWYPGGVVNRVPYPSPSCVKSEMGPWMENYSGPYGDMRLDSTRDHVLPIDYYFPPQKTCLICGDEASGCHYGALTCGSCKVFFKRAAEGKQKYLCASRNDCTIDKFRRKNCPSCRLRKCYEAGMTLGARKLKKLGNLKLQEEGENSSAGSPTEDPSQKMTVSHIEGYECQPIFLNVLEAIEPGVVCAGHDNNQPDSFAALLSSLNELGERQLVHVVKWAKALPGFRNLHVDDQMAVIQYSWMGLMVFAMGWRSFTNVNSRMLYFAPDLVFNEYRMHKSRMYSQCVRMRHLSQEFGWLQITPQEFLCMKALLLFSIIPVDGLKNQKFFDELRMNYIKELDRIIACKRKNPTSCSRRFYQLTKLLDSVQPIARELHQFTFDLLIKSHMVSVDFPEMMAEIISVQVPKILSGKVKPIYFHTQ
In short: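 Cell-free radioligand binding on extracts of prostate from testosterone-pretreated rats, read by filter-based scintillation counting 18 h after dosing. Loss of bound signal fitted positively versus DMSO; primary screen in duplicate at 25 uM, actives followed up in concentration series.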

[2] = target: Peroxisome proliferator-activated receptor gamma (Homo sapiens) (UniProt P37231); test: NVS_NR_hPPARg: NovaScreen (NVS) Nuclear Receptor Binding Assay for human Peroxisome Proliferator-activated Receptor gamma (PPARg) (AID 2283370)
Peroxisome proliferator-activated receptor gamma (Homo sapiens), sequence (P37231 whole entry, looked up): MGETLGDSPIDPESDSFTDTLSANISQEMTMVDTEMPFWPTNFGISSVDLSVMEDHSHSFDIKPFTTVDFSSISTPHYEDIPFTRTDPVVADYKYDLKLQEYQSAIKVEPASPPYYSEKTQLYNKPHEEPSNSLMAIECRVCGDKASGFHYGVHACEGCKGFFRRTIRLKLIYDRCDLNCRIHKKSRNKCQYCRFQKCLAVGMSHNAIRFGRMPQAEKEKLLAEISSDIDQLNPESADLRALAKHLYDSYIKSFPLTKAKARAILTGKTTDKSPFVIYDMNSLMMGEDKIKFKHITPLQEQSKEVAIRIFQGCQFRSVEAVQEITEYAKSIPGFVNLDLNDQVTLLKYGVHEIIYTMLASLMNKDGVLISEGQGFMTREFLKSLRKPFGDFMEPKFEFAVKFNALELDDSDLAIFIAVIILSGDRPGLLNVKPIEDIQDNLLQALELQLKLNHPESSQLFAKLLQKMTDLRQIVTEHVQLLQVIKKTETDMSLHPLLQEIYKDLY
In short: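 Fluorescence polarization readout of ligand binding to extracted human PPARg, measured at 2 h. Duplicate single-point screen at 25 uM, then concentration-series retesting; activity defined as signal loss versus DMSO.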

[3] = test system: guinea pig Dopamine Transporter (DAT), gene 100714898; test: NVS_TR_gDAT: NovaScreen (NVS) Transporter Assay for guinea pig Dopamine Transporter (DAT) (AID 2283369);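 further: active compounds lower bound radioligand signal relative to DMSO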
In short: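 Radioligand displacement on membranes from guinea pig striatum, 2 h exposure, bound label counted by filtration and scintillation. Tested at 25 uM in duplicate, then actives in concentration series to 50 uM; DMSO as negative control.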

[4] = target: mouse Estrogen Receptor alpha (Era), Esr1 (gene 13982) (UniProt P19785); test: NVS_NR_mERa: NovaScreen (NVS) Nuclear Receptor Binding Assay for mouse Estrogen Receptor alpha (Era) (AID 2283378);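 further: hit means loss of bound radioligand signal relative to DMSO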
mouse Estrogen Receptor alpha (Era), Esr1 (gene 13982), sequence (P19785 whole entry, looked up): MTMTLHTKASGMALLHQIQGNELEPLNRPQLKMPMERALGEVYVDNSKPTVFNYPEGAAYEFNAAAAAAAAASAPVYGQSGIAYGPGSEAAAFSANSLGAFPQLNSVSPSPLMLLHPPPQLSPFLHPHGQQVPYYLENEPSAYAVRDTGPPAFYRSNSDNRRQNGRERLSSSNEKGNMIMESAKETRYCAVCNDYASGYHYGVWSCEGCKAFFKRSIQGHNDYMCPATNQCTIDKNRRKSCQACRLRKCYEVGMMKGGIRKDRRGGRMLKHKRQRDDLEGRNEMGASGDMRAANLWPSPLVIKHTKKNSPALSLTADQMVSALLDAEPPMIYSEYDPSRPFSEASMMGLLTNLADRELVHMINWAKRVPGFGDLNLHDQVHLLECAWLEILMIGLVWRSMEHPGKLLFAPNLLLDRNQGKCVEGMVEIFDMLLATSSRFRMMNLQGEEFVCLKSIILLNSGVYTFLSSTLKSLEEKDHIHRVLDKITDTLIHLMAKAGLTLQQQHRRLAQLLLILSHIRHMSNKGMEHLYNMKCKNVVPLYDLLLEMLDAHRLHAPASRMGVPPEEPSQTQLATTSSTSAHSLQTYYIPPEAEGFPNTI
In short: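 Filter radiodetection of radioligand displacement from extracted receptor protein, measured 18 h post-dose. Single 25 uM concentration in duplicate initially, with concentration-series follow-up. Binding loss fitted relative to DMSO.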

[5] = target: guinea pig Sigma Receptor, Non-selective Binding, SIGMAR1 (gene 100135589) (UniProt Q60492); test: NVS_OR_gSIGMA_NonSelective: NovaScreen (NVS) Nuclear Receptor Binding Assay for guinea pig Sigma Receptor, Non-selective Binding (AID 2283367)
guinea pig Sigma Receptor, Non-selective Binding, SIGMAR1 (gene 100135589), sequence (Q60492 whole entry, looked up): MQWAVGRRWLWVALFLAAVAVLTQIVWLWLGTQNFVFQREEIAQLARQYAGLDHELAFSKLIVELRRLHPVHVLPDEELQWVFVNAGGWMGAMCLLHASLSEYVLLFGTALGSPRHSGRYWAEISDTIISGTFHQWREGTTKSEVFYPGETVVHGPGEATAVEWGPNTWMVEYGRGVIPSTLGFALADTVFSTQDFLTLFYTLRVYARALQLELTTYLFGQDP
In short: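 Radioligand displacement on guinea pig brain membranes, read by filter-based scintillation counting 1 h after dosing. Loss of signal versus DMSO; initial duplicate single-point screen at 25 uM, actives followed in concentration series.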

[6] = target: human Adenosine Transporter (Adot), SLC29A1 (gene 2030) (UniProt Q99808); test: NVS_TR_hAdoT: NovaScreen (NVS) Transporter Assay for human Adenosine Transporter (Adot) (AID 2283368)
human Adenosine Transporter (Adot), SLC29A1 (gene 2030), sequence (Q99808 whole entry, looked up): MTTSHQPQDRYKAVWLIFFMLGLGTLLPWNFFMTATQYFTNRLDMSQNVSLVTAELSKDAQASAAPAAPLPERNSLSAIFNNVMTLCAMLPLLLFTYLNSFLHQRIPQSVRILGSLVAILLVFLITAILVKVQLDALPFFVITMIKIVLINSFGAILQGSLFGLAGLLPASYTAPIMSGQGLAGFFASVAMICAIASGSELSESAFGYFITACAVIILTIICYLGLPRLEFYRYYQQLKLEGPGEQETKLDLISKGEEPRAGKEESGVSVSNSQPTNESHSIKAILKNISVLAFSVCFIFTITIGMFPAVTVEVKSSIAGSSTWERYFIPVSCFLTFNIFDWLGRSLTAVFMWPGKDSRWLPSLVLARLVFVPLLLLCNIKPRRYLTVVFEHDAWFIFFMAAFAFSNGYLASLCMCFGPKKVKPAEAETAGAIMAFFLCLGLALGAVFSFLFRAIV
In short: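 U937-derived membranes, cell-free radioligand binding, filter scintillation 1 h after dosing. 25 uM duplicate screen; hits (e.g. 30% inhibition) run in concentration-response up to 50 uM; loss of signal versus DMSO.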

[7] = target: human Norepinephrine Transporter (NET), SLC6A2 (gene 6530) (UniProt P23975); test: NVS_TR_hNET: NovaScreen (NVS) Transporter Assay for human Norepinephrine Transporter (NET) (AID 2283377);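 on AC50: displacement of radioligand from human NET seen as loss of scintillation signal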
human Norepinephrine Transporter (NET), SLC6A2 (gene 6530), sequence (P23975 whole entry, looked up): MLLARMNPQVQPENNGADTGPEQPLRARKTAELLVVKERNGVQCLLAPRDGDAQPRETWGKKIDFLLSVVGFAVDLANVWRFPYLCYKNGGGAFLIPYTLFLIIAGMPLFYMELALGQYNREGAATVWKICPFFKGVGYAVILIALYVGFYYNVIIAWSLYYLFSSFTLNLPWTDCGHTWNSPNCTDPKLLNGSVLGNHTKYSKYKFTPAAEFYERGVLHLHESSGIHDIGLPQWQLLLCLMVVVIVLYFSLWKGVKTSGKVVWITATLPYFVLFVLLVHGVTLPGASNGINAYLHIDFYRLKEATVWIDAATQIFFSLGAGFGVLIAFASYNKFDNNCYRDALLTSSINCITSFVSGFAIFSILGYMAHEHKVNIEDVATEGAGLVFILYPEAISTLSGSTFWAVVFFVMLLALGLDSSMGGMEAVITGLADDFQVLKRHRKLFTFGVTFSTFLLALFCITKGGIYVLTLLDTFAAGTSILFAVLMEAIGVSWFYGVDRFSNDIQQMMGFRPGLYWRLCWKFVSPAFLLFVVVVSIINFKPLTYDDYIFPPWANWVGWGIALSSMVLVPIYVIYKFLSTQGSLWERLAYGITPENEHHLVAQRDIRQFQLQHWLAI
In short: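 Cell-free radioligand binding using CHO-derived membrane protein expressing human NET, read by filter scintillation counting 1 h after dosing; loss of signal vs DMSO. Initial duplicate screen at 25 uM, actives retested in concentration series.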

[8] = test system: rat Norepinephrine Transporter (NET), gene 83511; test: NVS_TR_rNET: NovaScreen (NVS) Transporter Assay for rat Norepinephrine Transporter (NET) (AID 2283373)
Protocol: NVS_TR_rNET is a biochemical, single-readout assay that uses extracted gene-proteins from Rat forebrain membranes in a tissue-based cell-free assay. Measurements were taken 1 hour after chemical dosing in a 48-well plate.NVS_TR_rNET is one of one assay component(s) measured or calculated from the NVS_TR_rNET assay. It is designed to make measurements of radioligand binding, a form of binding reporter, as detected with scintillation counting signals by Filter-based radiodetection technology.Data from the assay component NVS_TR_rNET was analyzed into 1 assay endpoint. This assay endpoint, NVS_TR_rNET, was analyzed in the positive analysis fitting direction relative to DMSO as the negative control and baseline of activity. Using a type of binding reporter, loss-of-signal activity can be used to understand changes in the binding as they relate to the gene Slc6a2. Furthermore, this assay endpoint can be referred to as a primary readout, because the performed assay has only produced 1 assay endpoint. To generalize the intended target to other relatable targets, this assay endpoint is annotated to the transporter intended target family, where the subfamily is neurotransmitter transporter.
Binding assays used specific radioligands (tritiated, iodinated) with non-radioactive competitive displacement ligands in agonist or antagonist protocols (as indicated) and various reference compounds and inhibitors to titrate specific binding to receptors and transporters. Most enzyme assays (CYPs, kinases, phosphatases, proteases, HDACs) used recombinant protein and specific substrates (fluorescence mostly, some colorimetric and radioactive) and inhibitors, followed by a biochemical separation of substrate and product. All assays for the biochemical HTS were initially run in duplicate at a single concentration (10 uM for CYP450 assays and 25 uM for all others). […] Each assay was run with positive and negative controls, and concurrent controls on every plate. […]

[9] = target: rat Serotonin Transporter (SERT), Slc6a4 (gene 25553) (UniProt P31652); test: NVS_TR_rSERT: NovaScreen (NVS) Transporter Assay for rat Serotonin Transporter (SERT) (AID 2283375)
rat Serotonin Transporter (SERT), Slc6a4 (gene 25553), sequence (P31652 whole entry, looked up): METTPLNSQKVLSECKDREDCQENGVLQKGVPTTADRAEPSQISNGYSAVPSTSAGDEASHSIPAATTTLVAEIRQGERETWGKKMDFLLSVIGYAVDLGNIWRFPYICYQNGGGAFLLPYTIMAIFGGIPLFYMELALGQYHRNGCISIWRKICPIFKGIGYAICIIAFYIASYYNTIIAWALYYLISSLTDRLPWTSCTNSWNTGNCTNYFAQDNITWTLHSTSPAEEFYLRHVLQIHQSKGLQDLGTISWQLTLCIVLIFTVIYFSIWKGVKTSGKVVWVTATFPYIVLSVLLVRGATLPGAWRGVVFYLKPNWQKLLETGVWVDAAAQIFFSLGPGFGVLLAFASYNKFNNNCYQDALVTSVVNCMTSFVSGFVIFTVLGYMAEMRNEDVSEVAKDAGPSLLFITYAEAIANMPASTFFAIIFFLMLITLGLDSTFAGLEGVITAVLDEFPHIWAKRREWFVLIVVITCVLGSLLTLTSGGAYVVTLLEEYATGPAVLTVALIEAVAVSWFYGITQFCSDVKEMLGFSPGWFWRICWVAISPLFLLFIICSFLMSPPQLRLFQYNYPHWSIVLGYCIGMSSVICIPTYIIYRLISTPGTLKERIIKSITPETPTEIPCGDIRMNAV
In short: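 Radioligand binding with competitive displacement on rat forebrain membrane preparations, counted by filtration and scintillation after 1 h. Primary single-point duplicates at 25 uM; active chemicals followed up in concentration-response. DMSO served as baseline.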

[10] = target: human Serotonin Transporter (SERT), SLC6A4 (gene 6532) (UniProt P31645); test: NVS_TR_hSERT: NovaScreen (NVS) Transporter Assay for human Serotonin Transporter (SERT) (AID 2283372)
human Serotonin Transporter (SERT), SLC6A4 (gene 6532), sequence (P31645 whole entry, looked up): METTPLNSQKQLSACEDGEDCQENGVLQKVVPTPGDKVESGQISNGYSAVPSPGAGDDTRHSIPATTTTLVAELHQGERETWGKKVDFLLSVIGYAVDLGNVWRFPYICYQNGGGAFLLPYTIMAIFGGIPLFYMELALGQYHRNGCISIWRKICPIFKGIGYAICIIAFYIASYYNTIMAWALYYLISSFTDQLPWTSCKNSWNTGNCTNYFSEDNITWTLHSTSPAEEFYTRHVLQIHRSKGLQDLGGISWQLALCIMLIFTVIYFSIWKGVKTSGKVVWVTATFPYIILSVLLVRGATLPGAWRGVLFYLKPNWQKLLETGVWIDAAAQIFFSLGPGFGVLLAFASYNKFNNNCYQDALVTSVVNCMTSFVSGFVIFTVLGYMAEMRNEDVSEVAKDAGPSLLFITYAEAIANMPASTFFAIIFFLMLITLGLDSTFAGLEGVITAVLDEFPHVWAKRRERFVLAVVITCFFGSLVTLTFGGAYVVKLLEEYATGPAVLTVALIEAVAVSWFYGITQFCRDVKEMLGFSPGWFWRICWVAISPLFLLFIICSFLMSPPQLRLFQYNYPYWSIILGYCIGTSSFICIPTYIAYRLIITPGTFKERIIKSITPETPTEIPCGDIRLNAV
In short: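 Radioligand binding to native SERT in human platelet membranes, read by filter-based scintillation counting 1 h after dosing. Primary screen in duplicate at 25 uM; actives followed up in concentration series; loss of signal versus DMSO baseline.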

CCCCOCCOCCOCc1cc2c(cc1CCC)OCO2
outcome [1]: inactive | outcome [2]: inactive

Cc1nn(C)c(Oc2ccccc2)c1C=NOCc1ccc(C(=O)OC(C)(C)C)cc1
outcome [3]: inactive

O=C(c1ccccc1)C1CCCCC1
AC50 [1]: 6.52 µM (active) | outcome [1]: inactive | outcome [3]: inactive | outcome [2]: inactive | outcome [4]: inactive

S=C(S)NCCNC(=S)S.[Mn+2].[S-]C([S-])=NCCN=C([S-])[S-].[Zn+2]
outcome [5]: inactive | outcome [6]: inactive | outcome [2]: inactive | AC50 [7]: 0.269 µM (active) | outcome [7]: inactive

C[C@]12CC[C@@H]3c4ccc(O)cc4C[C@@H](CCCCCCCCCS(=O)CCCC(F)(F)C(F)(F)F)[C@H]3[C@@H]1CC[C@@H]2O (stereo partly drawn)
outcome [1]: inactive | AC50 [6]: 9.12 µM (active) | outcome [2]: inactive | AC50 [4]: 3.4 µM (active) and 2.01 µM (active) | outcome [4]: inactive

OB(O)O
outcome [6]: inactive

CC1(C)C(C=C(Cl)Cl)C1C(=O)OCc1cccc(Oc2ccccc2)c1 (stereo not drawn)
outcome [1]: inactive

CCC(O)=C1C(=O)CC(C(=O)O)CC1=O (stereo not drawn)
outcome [6]: inactive

CCCOC(=O)NCCCN(C)C
AC50 [5]: 11.3 µM (active)

S=C([S-])NCCNC(=S)[S-].[Mn+2]
outcome [5]: inactive

CCCN(CCC)C(=O)SCC
outcome [1]: inactive | outcome [2]: inactive

CC(C)(c1ccc(O)cc1)c1ccc(O)cc1
AC50 [1]: 16.1 µM (active) [middle of 4 runs] | AC50 [5]: 8.43 µM (active) | outcome [5]: inactive | AC50 [3]: 8.77 µM (active) and 25.4 µM (active) and 11.6 µM (active) | outcome [2]: inactive | outcome [8]: inactive | AC50 [7]: 14.5 µM (active) [middle of 4 runs] | outcome [4]: inactive

CC(=O)[C@H]1CC[C@H]2[C@@H]3CCC4=CC(=O)CC[C@]4(C)[C@H]3CC[C@]12C
AC50 [5]: 1.16 µM (active) | AC50 [6]: 6.22 µM (active) | outcome [3]: inactive | AC50 [2]: 4.07 µM (active) | outcome [2]: inactive | AC50 [4]: 17.4 µM (active) | outcome [4]: inactive

O=C(c1ccc(O)cc1O)c1ccc(O)cc1O
AC50 [1]: 7.84 µM (active) [middle of 4 runs] | AC50 [2]: 40.4 µM (active) | outcome [2]: inactive | AC50 [4]: 470 nM (active) and 647 nM (active) and 1.69 µM (active) | outcome [4]: inactive

CCOC(=O)NCCOc1ccc(Oc2ccccc2)cc1
AC50 [3]: 8.75 µM (active)

COC(=O)CSc1cc(N=c2sc(=O)n3n2CCCC3)c(F)cc1Cl
outcome [1]: inactive

CCN(Cc1c(F)cccc1Cl)c1c([N+](=O)[O-])cc(C(F)(F)F)cc1[N+](=O)[O-]
outcome [3]: inactive

CC(C)(C)[C@@H](O)[C@@H](Cc1ccc(Cl)cc1)n1cncn1
AC50 [3]: 4.16 µM (active)

C[C@]12C[C@H](O)[C@H]3[C@@H](CCC4=CC(=O)CC[C@@]43C)[C@@H]1CC[C@@H]2C(=O)CO
AC50 [5]: 25 µM (active) | outcome [4]: inactive

CCC(C)OC(=O)N1CCCCC1CCO (stereo not drawn)
AC50 [5]: 31.1 µM (active) | outcome [2]: inactive

C=CCOC(Cn1ccnc1)c1ccc(Cl)cc1Cl (stereo not drawn)
AC50 [5]: 4.62 µM (active) | AC50 [3]: 14.3 µM (active) | outcome [2]: inactive | AC50 [8]: 11.9 µM (active)

N#CSCSc1nc2ccccc2s1
AC50 [3]: 42.1 µM (active) | outcome [2]: inactive | AC50 [7]: 11.2 µM (active) | outcome [7]: inactive

O=C(O)C1(C(=O)Nc2ccc(Cl)cc2Cl)CC1
AC50 [2]: 8.65 µM (active)

CCCCC(CC)CN1C(=O)C2C3C=CC(C3)C2C1=O (stereo not drawn)
outcome [2]: inactive

C#CCOC(=O)[C@@H](C)Oc1ccc(Oc2ncc(Cl)cc2F)cc1
outcome [2]: inactive

COC(=O)c1ccccc1C(=O)O
outcome [2]: inactive

CCOC(=O)C(C)Oc1ccc(Oc2nc3ccc(Cl)cc3o2)cc1 (stereo not drawn)
outcome [2]: inactive

CCOC(=O)c1ccc(O)cc1
outcome [9]: inactive | outcome [4]: inactive

CCCN(CCC)c1c([N+](=O)[O-])cc(C(F)(F)F)c(N)c1[N+](=O)[O-]
outcome [2]: inactive

O=C(O)c1ccccc1
outcome [2]: inactive | outcome [7]: inactive | outcome [4]: inactive

CCOC(=O)COc1cc(-n2ncc(C(F)(F)F)c(C)c2=O)c(F)cc1Cl
outcome [2]: inactive

C#C[C@]1(O)CC[C@H]2[C@@H]3CCC4=CC(=O)CC[C@@H]4[C@H]3CC[C@@]21CC
outcome [2]: inactive | outcome [4]: inactive

CC(=O)S[C@@H]1CC2=CC(=O)CC[C@]2(C)[C@H]2CC[C@@]3(C)[C@@H](CC[C@@]34CCC(=O)O4)[C@H]12
outcome [2]: inactive | AC50 [4]: 6.63 µM (active) | outcome [4]: inactive

CC(C)CCCCCCc1ccc(O)cc1
outcome [2]: inactive | AC50 [4]: 3.14 µM (active) and 7.57 nM (active) and 7.26 µM (active) | outcome [4]: inactive

COc1c(Cl)ccc(Cl)c1C(=O)O
outcome [10]: inactive | outcome [9]: inactive

COc1nc(C)nc(NC(=O)NS(=O)(=O)c2ccccc2OCCCl)n1
outcome [2]: inactive

Oc1ccc(C(c2ccc(O)cc2)C(Cl)(Cl)Cl)cc1
AC50 [3]: 2 µM (active) | outcome [2]: inactive | outcome [8]: inactive | AC50 [7]: 4.42 µM (active)
